The target in experiment [1] is T1, Inhibitor of nuclear factor kappa-B kinase subunit epsilon (Homo sapiens) (UniProt Q14164).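 Further: reported values are averaged percent inhibition figures against human IKKε.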
T1 sequence (whole entry): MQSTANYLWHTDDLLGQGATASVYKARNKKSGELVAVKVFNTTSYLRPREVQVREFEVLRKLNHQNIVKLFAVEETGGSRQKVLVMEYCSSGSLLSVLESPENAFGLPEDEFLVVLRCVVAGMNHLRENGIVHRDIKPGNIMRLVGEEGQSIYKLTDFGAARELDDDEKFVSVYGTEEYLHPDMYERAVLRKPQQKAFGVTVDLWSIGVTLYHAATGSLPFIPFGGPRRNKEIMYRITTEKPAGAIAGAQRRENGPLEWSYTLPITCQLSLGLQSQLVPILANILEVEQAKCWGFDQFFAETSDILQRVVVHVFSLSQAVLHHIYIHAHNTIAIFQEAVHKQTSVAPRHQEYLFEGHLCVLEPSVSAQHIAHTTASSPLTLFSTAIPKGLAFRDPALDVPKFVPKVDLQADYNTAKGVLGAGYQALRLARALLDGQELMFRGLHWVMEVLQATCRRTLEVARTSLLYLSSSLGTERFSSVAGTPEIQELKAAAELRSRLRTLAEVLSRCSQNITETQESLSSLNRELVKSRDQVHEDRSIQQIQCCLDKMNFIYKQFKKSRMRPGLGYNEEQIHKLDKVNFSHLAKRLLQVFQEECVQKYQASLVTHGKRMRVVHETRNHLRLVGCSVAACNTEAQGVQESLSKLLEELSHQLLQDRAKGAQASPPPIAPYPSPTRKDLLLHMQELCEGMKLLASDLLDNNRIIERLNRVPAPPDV
The following applies: at 1 µM.

Experiment [2] addresses T2, Serine/threonine-protein kinase Nek1 (Homo sapiens) (UniProt Q96PY6).
T2 sequence (whole entry): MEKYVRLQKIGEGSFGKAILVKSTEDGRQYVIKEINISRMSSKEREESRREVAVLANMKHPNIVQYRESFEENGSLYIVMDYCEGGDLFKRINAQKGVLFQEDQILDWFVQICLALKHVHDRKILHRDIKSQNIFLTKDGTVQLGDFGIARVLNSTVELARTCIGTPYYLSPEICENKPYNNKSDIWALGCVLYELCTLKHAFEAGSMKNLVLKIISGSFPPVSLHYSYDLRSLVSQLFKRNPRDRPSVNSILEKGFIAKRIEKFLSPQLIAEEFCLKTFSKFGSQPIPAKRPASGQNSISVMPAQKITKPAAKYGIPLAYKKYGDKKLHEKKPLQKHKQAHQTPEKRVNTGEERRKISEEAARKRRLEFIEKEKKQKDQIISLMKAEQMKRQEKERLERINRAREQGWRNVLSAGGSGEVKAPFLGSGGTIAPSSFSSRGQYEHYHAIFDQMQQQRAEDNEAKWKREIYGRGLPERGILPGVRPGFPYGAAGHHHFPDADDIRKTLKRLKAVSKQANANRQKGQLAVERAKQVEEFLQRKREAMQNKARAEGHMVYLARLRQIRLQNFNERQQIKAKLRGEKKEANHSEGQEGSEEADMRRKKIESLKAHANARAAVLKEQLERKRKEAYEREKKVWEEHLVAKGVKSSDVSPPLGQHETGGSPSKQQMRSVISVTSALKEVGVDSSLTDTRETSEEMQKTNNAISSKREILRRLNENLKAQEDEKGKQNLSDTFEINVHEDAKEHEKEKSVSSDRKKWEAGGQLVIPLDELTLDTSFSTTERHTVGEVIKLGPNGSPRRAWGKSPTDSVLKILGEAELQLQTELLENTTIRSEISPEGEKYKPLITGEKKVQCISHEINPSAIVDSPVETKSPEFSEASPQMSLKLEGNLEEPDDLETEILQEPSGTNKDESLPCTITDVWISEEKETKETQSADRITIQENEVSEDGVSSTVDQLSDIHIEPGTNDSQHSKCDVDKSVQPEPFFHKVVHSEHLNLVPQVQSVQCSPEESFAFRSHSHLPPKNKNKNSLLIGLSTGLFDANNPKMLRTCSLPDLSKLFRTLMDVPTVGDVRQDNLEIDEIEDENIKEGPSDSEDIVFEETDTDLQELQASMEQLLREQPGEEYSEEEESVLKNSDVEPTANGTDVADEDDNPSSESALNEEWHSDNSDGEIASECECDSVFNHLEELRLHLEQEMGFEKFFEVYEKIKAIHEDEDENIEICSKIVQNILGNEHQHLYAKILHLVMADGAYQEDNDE
The conditions noted are these: at 0.1 µM.

The target in experiment [3] is T2, Serine/threonine-protein kinase Nek1 (Homo sapiens). The conditions noted are these: at 1 µM.
Experiment [4] has as its target T3, Serine/threonine-protein kinase Nek2 (Homo sapiens) (UniProt P51955).
T3 sequence (whole entry): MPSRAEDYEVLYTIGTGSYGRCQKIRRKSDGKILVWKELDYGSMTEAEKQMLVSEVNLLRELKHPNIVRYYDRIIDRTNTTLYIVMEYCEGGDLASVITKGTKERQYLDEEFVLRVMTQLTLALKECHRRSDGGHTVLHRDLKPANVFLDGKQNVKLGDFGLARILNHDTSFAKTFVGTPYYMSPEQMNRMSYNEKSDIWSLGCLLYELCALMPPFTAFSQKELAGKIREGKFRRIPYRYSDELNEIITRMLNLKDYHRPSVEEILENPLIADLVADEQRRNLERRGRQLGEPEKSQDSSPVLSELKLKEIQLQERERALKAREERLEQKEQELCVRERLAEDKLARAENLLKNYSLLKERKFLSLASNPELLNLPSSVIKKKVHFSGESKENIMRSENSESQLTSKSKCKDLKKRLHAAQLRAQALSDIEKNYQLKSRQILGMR
The conditions noted are these: at 0.1 µM.

For experiment [5], the target named is T3, Serine/threonine-protein kinase Nek2 (Homo sapiens). The conditions noted are these: at 1 µM.
Experiment [6] concerns the target Serine/threonine-protein kinase Nek6 (Homo sapiens) (UniProt Q9HC98). The following applies: at 0.1 µM.
Experiment [7] has the same target. The conditions noted are these: at 1 µM.
Experiment [8] has as its target Serine/threonine-protein kinase Nek7 (Homo sapiens) (UniProt Q8TDX7). The following applies: at 0.1 µM.
For experiment [9] the target is unchanged. The following applies: at 1 µM.
Experiment [10] concerns the target T4, Serine/threonine-protein kinase Nek9 (Homo sapiens) (UniProt Q8TD19).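 Further: reported value is the mean percent inhibition of NEK9.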
T4 sequence (whole entry): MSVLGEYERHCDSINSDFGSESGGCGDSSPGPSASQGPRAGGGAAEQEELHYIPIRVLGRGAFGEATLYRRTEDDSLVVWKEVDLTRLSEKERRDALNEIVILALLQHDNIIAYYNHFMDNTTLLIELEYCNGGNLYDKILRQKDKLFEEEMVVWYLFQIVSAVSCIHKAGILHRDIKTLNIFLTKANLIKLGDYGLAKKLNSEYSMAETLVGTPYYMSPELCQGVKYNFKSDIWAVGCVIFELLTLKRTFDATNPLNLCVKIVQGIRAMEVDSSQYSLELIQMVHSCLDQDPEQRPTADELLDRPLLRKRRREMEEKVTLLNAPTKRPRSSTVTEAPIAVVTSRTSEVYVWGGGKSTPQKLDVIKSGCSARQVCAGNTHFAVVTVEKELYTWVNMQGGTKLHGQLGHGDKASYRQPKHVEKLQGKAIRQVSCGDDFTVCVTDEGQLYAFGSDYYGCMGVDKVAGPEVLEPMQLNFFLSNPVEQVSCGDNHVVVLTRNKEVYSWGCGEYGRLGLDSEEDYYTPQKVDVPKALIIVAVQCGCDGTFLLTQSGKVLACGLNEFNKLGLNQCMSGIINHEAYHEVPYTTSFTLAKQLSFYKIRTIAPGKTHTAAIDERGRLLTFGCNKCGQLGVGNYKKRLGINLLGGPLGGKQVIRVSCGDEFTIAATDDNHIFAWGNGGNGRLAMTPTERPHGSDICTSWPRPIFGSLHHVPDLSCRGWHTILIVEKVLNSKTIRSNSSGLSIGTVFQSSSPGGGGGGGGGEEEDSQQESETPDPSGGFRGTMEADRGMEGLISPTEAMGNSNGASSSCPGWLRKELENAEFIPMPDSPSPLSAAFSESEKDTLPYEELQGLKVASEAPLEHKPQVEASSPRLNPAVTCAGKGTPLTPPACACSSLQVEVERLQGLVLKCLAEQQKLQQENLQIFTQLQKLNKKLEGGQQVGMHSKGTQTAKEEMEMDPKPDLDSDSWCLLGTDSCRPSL
The conditions noted are these: at 0.1 µM.

Molecules are shown by their SMILES.

As usually defined, the inhibition is the change of the read-out against control, counted positive when it falls.

Serine/threonine-protein kinase Nek7 (Homo sapiens), sequence (Q8TDX7 whole entry, looked up): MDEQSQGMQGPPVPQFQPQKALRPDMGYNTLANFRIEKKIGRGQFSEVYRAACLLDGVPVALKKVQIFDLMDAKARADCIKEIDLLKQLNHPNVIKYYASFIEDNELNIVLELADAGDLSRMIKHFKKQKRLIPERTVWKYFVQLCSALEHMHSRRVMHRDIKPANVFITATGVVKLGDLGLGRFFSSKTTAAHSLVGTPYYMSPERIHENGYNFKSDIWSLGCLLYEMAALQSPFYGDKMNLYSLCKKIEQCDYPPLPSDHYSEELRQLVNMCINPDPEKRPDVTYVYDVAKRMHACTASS
Serine/threonine-protein kinase Nek6 (Homo sapiens), sequence (Q9HC98 whole entry): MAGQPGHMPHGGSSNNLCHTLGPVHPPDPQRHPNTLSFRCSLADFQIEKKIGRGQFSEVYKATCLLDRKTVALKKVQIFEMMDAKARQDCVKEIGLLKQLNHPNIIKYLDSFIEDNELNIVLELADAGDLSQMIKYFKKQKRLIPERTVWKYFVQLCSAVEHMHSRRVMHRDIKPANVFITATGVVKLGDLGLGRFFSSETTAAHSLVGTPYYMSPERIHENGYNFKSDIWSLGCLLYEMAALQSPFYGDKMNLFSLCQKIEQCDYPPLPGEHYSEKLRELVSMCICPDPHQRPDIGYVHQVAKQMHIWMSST

Take `CCn1c(-c2nonc2N)nc2cncc(C(=O)N3CCNCC3)c21`: the inhibition was 7.71% in experiment [1]; 4.64% in experiment [2]; 3.76% in experiment [3]; 3.46% in experiment [4]; 5.88% in [5]; 1.92% in experiment [6]. Also, the inhibition in [7] is 3.67%; in [8], 2.41%; in [9], 10.8%; in experiment [10] it was 6%.

Regarding `[O-][S+]1CCN(Cc2ccc(-c3ccc4ncnc(Nc5ccc(OCc6ccccc6)c(F)c5)c4c3)o2)CC1`, the inhibition in [1] was found to be 1.45%; in [2], 1.95%; in experiment [3], 2.41%; in [4] it was 3.45%; in experiment [5] it was 3.23%; in experiment [6], 1.87%. Moreover, the inhibition in experiment [7] is -0.69%; in [8], 2.33%; in experiment [9], 2.07%; in experiment [10] it was 5.9%.

In the case of `NC(=O)c1cccc(Nc2nccc(Nc3cccc4[nH]ncc34)n2)c1`, the inhibition was 21.4% in experiment [1]; 0.79% in [2]; 8.86% in experiment [3]; -3.63% in [4]; -1.96% in experiment [5]; -4.36% in [6]. The inhibition in [7] is -2.96%; in experiment [8], -1.67%; in experiment [9], -3.47%; in [10], -0.63%.

As to `Cn1cc(C=C2C(=O)Nc3cccnc32)c2ccccc21`, the inhibition in experiment [2] is 2.09%; in [3], 1.05%; in experiment [4] it was 2.65%; in experiment [5] it was 2.9%; in experiment [6], 3.82%; in experiment [7], -1.86%. Further, the inhibition turned out to be 3.8% in experiment [8], 4.49% in experiment [9] and 2.88% in experiment [10].

Take `COc1ccccc1Nc1ncc(-c2ccccc2)o1`: the inhibition in experiment [1] was found to be 7.83%; in [2], 3.62%; in experiment [3] it was 3%; in experiment [4], 6.46%; in experiment [5] it was 6.16%; in experiment [6] it was 0.52%. For the same molecule, the inhibition in experiment [7] was found to be 1.67%; in experiment [8], 2.39%; in experiment [9], 5.45%; in [10], 5.2%.

For `CCn1c(-c2nonc2N)nc2ccncc21`, the inhibition came out at 0.86% in experiment [1]; 1.01% in [2]; 0.07% in experiment [3]; 2.29% in experiment [4]; 1.09% in experiment [5]; 2.53% in experiment [6]. Besides, the inhibition was -2.93% in [7], 3.2% in [8], 2.01% in [9] and 0.35% in experiment [10].

With `COc1cc2ncn(-c3cc(O[C@@H](C)c4ccccc4Cl)c(C(N)=O)s3)c2cc1OC`, the inhibition was found to be 7.74% in experiment [1]; 4.69% in experiment [2]; 19.3% in experiment [3]; 5.52% in [4]; 10.4% in experiment [5]; 1.03% in experiment [6]. Moreover, the inhibition in experiment [7] is 0.67%; in [8], 3.47%; in [9], 4.57%; in [10], 7.99%.

As to `Nc1ncnc2occ(-c3ccc(NC(=O)Nc4cccc(C(F)(F)F)c4)cc3)c12`, the inhibition is 9.66% in experiment [1]; 7.14% in experiment [2]; 41.9% in experiment [3]; 6.56% in experiment [4]; 7.21% in [5]; 2.78% in experiment [6]. The inhibition in experiment [7] was 1.33%; in [8], 2.42%; in [9], -0.46%; in [10] it was 5.7%.

With `CCn1c(-c2nonc2N)nc2cnc(Oc3cccc(NC(=O)c4ccc(OCCN5CCOCC5)cc4)c3)cc21`, the inhibition in experiment [1] was found to be 27.5%; in [2] it was 1.53%; in [3], 3.94%; in [4], 3.27%; in experiment [5], 2.29%; in experiment [6], 2.55%. Also, the inhibition was determined as 4.96% in experiment [7], 6.06% in [8], 3.89% in experiment [9] and 7.58% in [10].

Values taken from ChEMBL document CHEMBL1961873, “Compounds: GSK PKIS; Assays: Nanosyn kinase panel” (2012).
